# Autophagy mod = autophagy modulation, high-content screen. MEF GFP-LC3 puncta imaging; test concentration mostly 10 µM. AID 463193. actives 0.98% (n = 190,000). calls only at 10 µM (by protocol);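 active = percentage of spot-positive cells more than 3 SD above its plate mean, without a fluorescence outlier flag or 80% toxicity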;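 note: spot-positive cell cutoff set from DMSO-treated cells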
# Insulin prom up = MIN6 insulin promoter up-regulation; z-score at 5 µM; MIN6 insulin promoter-GFP reporter, high-content imaging; hits give high values; AID 1625; actives 0.3% (n = 190,000);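 active = z-score above 3 at 5 µM with at least 500 cells counted in the well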
# WT yeast gro inh = growth inhibition of WT yeast, mitochondrial fusion screen | mitochondrial fusion phenotypic screen, WT strain | inhibition, % at 10 µM | actives 2.1% (n = 190,000) | AID 1362; in the data active = inhibition above about 58%; tested in S. cerevisiae
# L major viab = inhibitors of Leishmania major promastigote growth. Leishmania major promastigotes, resazurin fluorescence viability. inhibition, % at 10 µM. actives 9% (n = 200,000). AID 1063; in the data active = inhibition above about 50%;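 note: promastigotes grown with compound for 44 hours at 28 °C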
# Insulin prom inh = TRM-6 insulin promoter activity inhibition | TRM-6 cells (human fetal islet line), insulin promoter-eGFP reporter, imaging; reporter expression induced with tamoxifen | inhibition, % at 2 µM | actives 0.9% (n = 130,000) | AID 1273;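 active = inhibition above the mean plus 3 SD, with well images judged a real hit on visual review, cut at about 60% in these data, passing the limit was not always enough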
# Active calls of the source: *; i = inactive; . = not tested or not shown; + = active, no number. Only some compounds are listed: those with a hit (about 11% of all), similar ones and a draw of the others.
SMILES,Autophagy mod,Insulin prom up,WT yeast gro inh,L major viab,Insulin prom inh
CCN(CCCNC(=O)c1ccc(N2CCCC2=O)cc1)c1cccc(C)c1,i,-0.15,3,79*,.
Cc1ccc(NC(=O)C(OC(=O)c2cc(C)oc2C)c2ccccc2)cc1 (stereo unspecified),i,-0.91,23,52*,.
CCOC(=O)C1=C(C)NC(=S)NC1c1ccsc1 (stereo unspecified),i,-0.1,3,-1,0
O=Nc1ccc(O)c2ncccc12,.,-0.36,.,.,.
CC(C)c1ccc(/C=C/C(=O)NCCCc2ccccc2)cc1,i,-0.05,61*,-1,0
CC(NC(=O)CCl)c1ccc(Cl)c(Cl)c1 (stereo unspecified),i,-1,6,63*,.
CCOC(=O)c1c(NC(=O)c2cccs2)sc2c1CCCC2,i,-2.6,16,-2,-7
O=C(Nc1nnc(SCc2ccccc2Cl)s1)C1COc2ccccc2O1 (stereo unspecified),i,0.15,60*,-4,-43
Cc1cc(N2CCN(C)CC2)nc2ccc(NC(=S)NCCCN3CCc4ccccc4C3)cc12,i,0.2,10,100*,.
O=C(CSc1ncn[nH]1)NCCC(c1ccccc1)c1ccccc1,i,0.36,-2,-2,-85
CC(C)C(c1nnnn1Cc1ccc(F)cc1)N1CCN(c2ccc(O)cc2)CC1 (stereo unspecified),i,.,21,19,11
CCCC(=O)Nc1ccc2nc(SCC(=O)Nc3ccc(N4CCOCC4)c(Cl)c3)sc2c1,i,1.7,14,99*,.
CCOP(=O)(OCC)C(Nc1cccc(C(F)(F)F)c1)c1ccc(C)cc1 (stereo unspecified),i,0.23,30,59*,12
CCNc1oc(-c2cccc3ccccc23)nc1C#N,i,-0.61,-2,-3,-36
COc1ccc(-n2cccc2C=O)cc1,i,0.08,-15,-6,10
CCC1CCCCN1C(=O)c1cc(-c2ccc(Cl)c(Cl)c2)on1 (stereo unspecified),i,.,74*,-5,.
COc1ccc(Cl)cc1-c1nc(-c2ccc(NC(=O)c3cccs3)cc2)no1,i,-1.3,0,65*,-53
O=C(NCCc1ccccc1)c1nc(-c2cccs2)no1,i,-0.12,11,4,.
COc1ccccc1OCC(=O)NC1CCCCCC1,i,-1.1,9,-3,.
c1ccc(CC2CCN(c3ncnc4sccc34)CC2)cc1,i,-3.9,63*,20,.
O=C(/C=C/c1ccccc1)NC(NC(=S)Nc1cccc(O)c1)C(Cl)(Cl)Cl (stereo unspecified),i,0.69,-16,93*,26
CCOC(=O)N1CCN(CC(=O)Nc2cc(OC)c(OC)cc2C#N)CC1,i,0.25,-6,-7,.
COc1ccc(-c2cc(C(F)F)n3ncc(C(=O)N4CCN(C(=O)c5ccco5)CC4)c3n2)cc1,i,1.8,6,10,.
O=C1CSC(=S)N1Cc1cccnc1,i,-0.69,6,100*,25
Cn1c(/C=C(\C#N)C(N)=S)ccc1-c1ccc(Br)cc1,i,-0.82,8,-4,.
SMILES,Autophagy mod,Insulin prom up,WT yeast gro inh,L major viab,Insulin prom inh
O=C(NCc1ccccc1Cl)C1CCN(S(=O)(=O)c2ccc(F)cc2)CC1,i,.,3,1,-47
O=C(CCl)Nc1cn(-c2ccccc2)nc1-c1ccccc1,i,-0.15,29,99*,7
Cc1ccccc1C(=O)N1CCc2ccccc2C1,i,4*,-2,-4,-26
Cc1ccc(C2=CC(C)(c3ccc(C)cc3)Nc3nc(C(F)(F)F)nn32)cc1 (stereo unspecified),i,.,71*,39,.
COc1ccc2c(c1OC)CN1CCc3cc4c(cc3[C@@H]1[C@@H]2O)OCO4,i,-0.6,-7,-1,-86
CC1CCN(C(=S)c2cn(Cc3cccc(F)c3)c3ccccc23)CC1,i,0.49,71*,67*,-8
COc1cc(N)cc(NC(=O)c2ccncc2)c1,i,-0.49,-7,-3,.
CCC(=O)NC(=S)NNC(=O)COc1ccc(Br)cc1,i,0.17,24,74*,.
COc1ccc(C(=S)N2CCCC2)cc1C,i,0.6,3,-2,.
CC1CC(C)CN(S(=O)(=O)c2ccc(C(=O)Nc3nnc(-c4cccs4)o3)cc2)C1 (stereo unspecified),i,-0.5,54,100*,.
COc1ccc2[nH]c3c(NCCN4CCCCC4)ncnc3c2c1,i,-0.94,-5,40,81*
CCCN(Cc1cc2ccc(C)cc2[nH]c1=O)C(=O)c1cccnc1,i,-0.4,-8,-2,18
CCOC(=O)c1ccc(NC(=O)c2ccc(CN3CCOCC3)cc2)cc1,i,-0.16,26,84*,55
CCOc1ccc(S(=O)(=O)NC(Cc2cnc[nH]2)C(=O)O)cc1 (stereo unspecified),i,0.89,-2,3,.

# Assay outcomes as filed in PubChem BioAssay.
